# Results filed as inconclusive are left out. Calls of active or inactive are those of the source. The call rests on the fitted dose curve; in most records, active means well fitted curve in the direction sought with a large enough effect; inconclusive means small, poorly fitted or top-dose-only effect, or another doubt; inactive means no such curve, though single readings can be large or run the other way.
# Target: Lysine-specific histone demethylase 1A (Homo sapiens) (UniProt O60341)
# Assay: qHTS Assay for Inhibitors of Human Jumonji Domain Containing 2E (JMJD2E): Counterscreen with LSD1
# Conditions: Amplex Red/HRP fluorescence; series mostly up to 57.1 µM
# Source text: The fine interplay among methylation states of several lysine residues on the tails of histone proteins is a major determinant of the transcriptional state of the associated DNA coding regions and is commonly referred to as the histone code. Histone lysine demethylases catalyze the removal of methyl groups from methylated lysine sidechains on histones H3 and H4, thus antagonizing the reactions catalyzed by histone lysine methyltransferases. […] In search for novel inhibitors of JMJD2E demethylase, a member of the largest set of histone demethylases belonging to the Fe(II) and 2-oxoglutarate oxygenase (2OG) superfamily, we performed a quantitative high-throughput screen (Inglese 2006) by using an assay which utilizes a trimethylated peptide substrate corresponding to a fragment of histone H3 (sequence ARKme3STGGK) with detection of the formaldehyde co-product in real time by a formaldehyde dehydrogenase (FDH) coupled reaction. […]
# The assay was performed in a buffer containing 10 mM HEPES, Na pH 7.5, 5 mM MgCl2, 50 mM KCl, 0.01% Nonidet P-40, and 0.1% BSA. […] The plate was then centrifuged at 1,000 rpm for 15 seconds, and the fluorescence intensity was recorded on a ViewLux High-throughput CCD imager (Perkin-Elmer) using standard TAMRA optics (525 nm excitation and 598 nm emission). The plate was then incubated for 30 min at room temperature, and a second read on the ViewLux was performed. […]
smiles,measurement,value
CN1CCN(c2cnc3c(O)ccc(C(=O)O)c3c2)CC1,outcome,inactive

# Reference: PubChem BioAssay AID687009 (National Center for Advancing Translational Sciences (NCATS), 2013)
